Test results taken from ChEMBL document CHEMBL4513216, “Probing the Open Global Health Chemical Diversity Library for Multistage-Active Starting Points for Next-Generation Antimalarials” (ACS Infect Dis, 2020).
Among all 65,000 compounds or so, about 2,100 (3.2%) showed an effect of 50% or more. The median lay at about -52%. The list comes from a sample in which strong results are over-represented; it also holds similar structures and randomly drawn compounds.

tested on: Plasmodium falciparum; assay: Screen against P. falciparum Asexual Blood Stage (ABS), at 5uM; format: functional, Dd2; conditions: tested at 5 uM

| Compound | INHIBITION [%] |
| --- | --- |
| Cc1cccc(CSc2ncc(Br)c(C(=O)O)n2)c1 | -52.3 |
| CC(Cn1cccn1)NCc1nc(-c2cccnc2)no1 (stereo not drawn) | -56 |
| Cc1cc2n(n1)CC(CNCc1ccc(OCC3CC3)nc1)CN2 (stereo not drawn) | -101 |
| CC(C)c1cc(C2CCN(C(=O)Cn3nc4ccccc4n3)CC2)[nH]n1 | -107 |
| COc1c(CNCc2ccnc(N3CCCC3)c2)c(C)nn1C | -64.4 |
| COc1ccc(CNCC2CC2)cc1F | -75.5 |
| Cc1noc([C@@H]2C[C@H]3OCC[C@H]3N(Cc3sccc3C)C2)n1 | -15.2 |
| COc1ccc(CN(CCC#N)CCN2CCOCC2)cc1OC | -43.2 |
| Cc1noc(C)c1CN1CCN(C(C)c2nc(C3CC3)no2)CC1 (stereo not drawn) | -77.5 |
| CCCNc1ncc(-c2cc(C3CC3)nc(N)c2C#N)cn1 | 55.8 |
| Cc1nc(C)n(CC2CCCN(CC(=O)Nc3ccncc3)C2)n1 (stereo not drawn) | 60.6 |
| COc1c(CNC2CCc3cc(F)ccc32)c(C(C)C)nn1C (stereo not drawn) | 59.7 |
| CC(C)N(C)Cc1cnc2n1CCN(C(=O)Cc1ccsc1)C2 | -45.1 |
| CNS(=O)(=O)CCCN(C)Cc1cc(C)ccc1OC | 26.6 |
| CC1(C)CC(N(Cc2ccncc2)Cc2cccnc2)CC(C)(C)N1 | 25.7 |
| COCCO[C@H]1CCN(Cc2ccoc2)[C@H]1Cc1cccnc1 | -10.4 |
| Cc1nc(C2(O)CCCNCC2)sc1CCOc1ccc(F)cc1 (stereo not drawn) | 34.5 |
| CC(=O)N1[C@H](CN(C)C)C[C@@H]2CN(C(=O)c3cccc(F)c3)CC[C@@H]21 | -116 |
| CC(c1nc(C2CC2)no1)N1CCc2c(ncn2C)C1 (stereo not drawn) | -90.5 |
| Cc1nc(N2CCCC2)nc2c1CCN(C(=O)N1CCCC1)CC2 | 47 |
| Cc1ccc(-c2nn(-c3cccc(F)c3)cc2CN(C)CCO)o1 | 50.5 |
| Cc1ccc([C@]2(O)CC[C@H]3CN(Cc4cccc(F)c4F)C[C@H]32)nc1 | 45.8 |
| Cc1noc(C)c1CN1CCO[C@H]2CN(Cc3ccc(F)cc3)C[C@H]21 | 55.3 |
| COc1ccc(CN2C[C@@H]3CN(Cc4ccncc4)C[C@@H]3C2=O)cc1 | -48 |
| N#Cc1ccc(F)c(CN2CCCC2Cn2cccn2)c1 (stereo not drawn) | -15.1 |
| CN(C)[C@@H]1CCN(S(=O)(=O)C2CC2)[C@H]1Cc1ccccc1 | 64.9 |
| CCc1ccccc1OCCN1C[C@@H](NS(C)(=O)=O)[C@H](C(C)C)C1 | 45.2 |

| Compound | INHIBITION [%] |
| --- | --- |
| Cc1nc(CNCC2CN(C)CCO2)cs1 (stereo not drawn) | -102 |
| CNCC(=O)N1CCC(c2ccnc(Nc3ccc(C)cn3)n2)C1 (stereo not drawn) | -163 |
| CN(Cc1cccnc1)Cc1cncc2c1CCN(c1ccccn1)C2 | -26.1 |
| CO[C@@H]1CCN(Cc2ccoc2)[C@H]1Cc1ccccc1 | 61.4 |
| CN(CC1CCN(CCO)CC1)CC(O)c1ccc(F)cc1 (stereo not drawn) | 69.1 |
| Cc1cnn(CCNCc2csc(-c3ccc(C)o3)n2)c1 | -32.6 |
| CN(Cc1noc(C(C)(C)C)n1)C1CCCN(c2cccnn2)C1 (stereo not drawn) | -18.2 |
| O=S(=O)(NCC1(O)CCOc2ccccc21)c1ccc(Cl)s1 (stereo not drawn) | -88.4 |
| CN(C)C(=O)c1ccc(C2CCCN2C(=O)c2cccc3c2OCC3)s1 (stereo not drawn) | -53.8 |
| Cc1ccc2c(n1)N(CCN(C)C)CCN(Cc1c(C)noc1C)C2 | 63.1 |
| CC(SCCC(=O)NC(N)=O)c1ccc(F)cc1F (stereo not drawn) | -47 |
| CC1(C(=O)NCc2cccnc2Oc2ccc(F)cc2F)CCCNC1 (stereo not drawn) | 21.1 |
| c1cc(-c2cncnc2)cc(-c2ccn(CC3CCNC3)n2)c1 (stereo not drawn) | 13.9 |
| Cc1csc(CCCNc2ccc(S(N)(=O)=O)cc2C#N)n1 | -9.07 |
| CCC(C(=O)Nc1ccc(-c2nc(C)n[nH]2)cc1)N1CCCC1=O (stereo not drawn) | -34.4 |
| CCSc1ccccc1C(=O)NCCN1CCC(c2cccs2)CC1 | 30.9 |
| Cc1nc(C)n(CC2CCCCN2Cc2nc(-c3ccoc3)no2)n1 (stereo not drawn) | -49.9 |
| Cc1cc(C(=O)N2CCC(N3CCNC3=O)CC2)nn1C(C)(C)C | -59.8 |
| Cc1nccn1CCC1CCCCN1Cc1cnc(N(C)C)nc1 (stereo not drawn) | 4.12 |
| Cc1cc(C[C@@H]2CCC[C@H]2NCc2c[nH]nc2-c2ccccc2)on1 | 57.4 |
| COC(=O)C(c1cc(F)ccc1F)N(C)C(=O)c1cnc(C)cn1 (stereo not drawn) | -85.1 |
| Cc1cnn(CCNCc2csc(-c3ccc(F)cc3)n2)c1 | -58 |
| COCCCNC(=O)CN(C)C(C)c1nc(C(C)C)no1 (stereo not drawn) | -119 |
| O=C(Nc1ccccc1Cn1cccn1)N1CCCC(N2CCCC2)C1 (stereo not drawn) | -31.7 |
| Cc1nc(CO[C@@H]2CN(Cc3cnn(C)c3)[C@@H]3COC[C@@H]32)cs1 | -12.8 |
| Cc1ccc(N(CCC#N)C(=O)CN2CCCC2c2ccsc2)cc1 (stereo not drawn) | 46.2 |
